TIM10 inh: TIM10 yeast growth inhibition | S. cerevisiae TIM10 strain growth, BacTiter-Glo luminescence, 24 h | inhibition, % at 10 µM | 330,000 compounds, 1.4% hits | AID 463195;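 active = inhibition of 40% or more at the single tested concentration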;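 note: wild-type TIM10 isogenic control strain grown at permissive 25 °C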
PfHsp90 set2: inhibits growth of yeast expressing Plasmodium falciparum Hsp90; S. cerevisiae expressing PfHsp90, BacTiter-Glo ATP, 48 h; yeast lacking PDR1 and PDR3 efflux regulators; inhibition, % at 9.4 µM; 310,000 compounds, 0.32% hits; AID 504621;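 active = every replicate shows inhibition above about 80%, whatever the replicate mean, limit read from the data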;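 note: 0% = DMSO neutral controls and 100% = 20 µM radicicol positive controls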
tim23-1 inh: tim23-1 yeast growth inhibition. S. cerevisiae tim23-1 growth, BacTiter-Glo luminescence, 24 h. inhibition, % at 20 µM. 330,000 compounds, 1.3% hits;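 active = growth inhibition of the mutant yeast at or above 50%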;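 note: temperature-sensitive mutant grown at 25 °C; plate controls were DMSO-treated mutant yeast for no effect and medium wells lacking yeast for full effect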
tim10-1 inh: inhibits growth of tim10-1 mutant yeast; S. cerevisiae tim10-1 ts strain growth, BacTiter-Glo, 24 h; inhibition, % at 20 µM; 330,000 compounds, 2.2% hits;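 active = inhibition of at least 40%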;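 note: mutant grown at 25 °C; 0% = DMSO wells with yeast and 100% = wells holding no yeast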
SKKanGAS inh: inhibitors of SKKanGAS S. pyogenes growth in kanamycin (SK-promoter or general growth effect). BacTiter-Glo, 6 h. inhibition, % at 7.5 µM. 300,000 compounds, 1.3% hits. AID 1662;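 active = mean replicate score, as percent of positive control median, at least 50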;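 note: strain carries kanamycin resistance gene driven by streptokinase promoter and grows in 40 µg/ml kanamycin; loss of luminescence reflects streptokinase promoter inhibition or plain growth inhibition; 0% = median of DMSO wells and 100% = positive control at its reference dose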
NLRP3 yeast inh: blocks the NALP3 inflammasome reconstituted in yeast. Yeast reconstituted NLRP3/ASC/caspase-1, beta-gal luminescence, 24 h. inhibition, % at 10 µM. 330,000 compounds, 0.39% hits. AID 2825;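 active = inhibition of 50% or more; inactive = inhibition below 50%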;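 note: plate controls were induced DMSO wells for no effect and uninduced yeast grown without galactose for full effect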
tim10-1 conf: confirmation of tim10-1 mutant yeast growth inhibitors. S. cerevisiae tim10-1 ts strain growth, BacTiter-Glo, 24 h. inhibition, % at 20 µM. shares compounds with tim10-1 inh. AID 463213. 7,400 compounds, 56% hits;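 active = inhibition of yeast growth at or above a set limit in either of two repeat tests at 20 µM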;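 note: tim10-1 mutant grown at permissive 25 °C to find synthetic lethal compounds; 0% = DMSO yeast wells and 100% = medium wells without yeast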
tim10 confirm: confirmation of TIM10 yeast growth inhibitors | shares compounds with TIM10 inh | inhibition, % at 10 µM | S. cerevisiae tim10 strain growth, BacTiter-Glo luminescence, 24 h | 4,600 compounds, 63% hits | AID 463215;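 active = inhibition of yeast growth at or above a set limit in either of two replicates at 10 µM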;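 note: this counterscreen used the strain with wild-type TIM10; 0% = yeast with DMSO and 100% = medium wells lacking yeast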
tim23-1 conf: confirmation of tim23-1 mutant yeast growth inhibitors; shares compounds with tim23-1 inh; S. cerevisiae tim23-1 growth, BacTiter-Glo luminescence, 24 h; inhibition, % at 20 µM; 4,400 compounds, 83% hits; AID 463218;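 active = inhibition above about 39% in either of two replicate wells at 20 µM, limit read from the data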;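 note: temperature-sensitive tim23-1 mutant grown at 25 °C; 0% = DMSO wells with yeast and 100% = medium wells without yeast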
The depositor's hits bear a star; . = no result given. Most compounds without a hit are left out; they make up all but 4.6% or so of the library.

SMILES | TIM10 inh | PfHsp90 set2 | tim23-1 inh | tim10-1 inh | SKKanGAS inh | NLRP3 yeast inh | tim10-1 conf | tim10 confirm | tim23-1 conf
Cc1ccc(SCCNS(=O)(=O)c2ccc3c(c2)OCCO3)cc1 | 51* | -39 | 55* | 52* | 1 | 19 | 42* | -6 | 53*
O=c1[nH]c(NCCCO)nc2c1C1(CCCC1)Cc1ccccc1-2 | 9 | 7 | 14 | 10 | -11 | 5 | . | . | .
Cc1cc(Br)ccc1NC(=O)CN1C(=O)C2CC=CCC2C1=O (stereo unspecified) | 2 | 21 | 10 | -5 | . | -4 | . | . | .
COc1ccc(NC(=O)/C(Cl)=C(/Cl)S(=O)Cc2ccc(Cl)cc2)cn1 (stereo unspecified) | 67* | 106* | 73* | 50* | . | 12 | 46* | 90* | 68*
CCn1c(=S)sc2c(=O)n(-c3ccccc3)c(SC)nc21 | 37 | -25 | 42 | 48* | 12 | 3 | 49* | . | .
Cc1cc(C(=O)N/N=C/c2cccnc2)cs1 | -21 | -3 | -10 | -2 | -1 | -1 | . | . | .
CC1=NOC(=O)/C1=C\c1ccc(-c2cc(Cl)ccc2Cl)o1 | 14 | 2 | 79* | 51* | 8 | 1 | 14 | . | 68*
O=C(CC1OC(=O)c2ccccc21)NNC(=O)c1ccc(F)cc1 (stereo unspecified) | 2 | -22 | -5 | -11 | . | 17 | . | . | .
Cc1ccc(NC(=O)C/C(N)=N/OC(=O)c2ccccc2)cc1 | 69* | -15 | 51* | 55* | -5 | 16 | 76* | 80* | 75*
CCOC(=O)C1(CCCc2ccccc2)CCN(S(=O)(=O)N(C)C)CC1 | -8 | 5 | 32 | 1 | 2 | 16 | . | . | .
CC(C)(C)c1cc(S(=O)(=O)CCc2ccccn2)cc(C(C)(C)C)c1F | 53* | -8 | 60* | 48* | -1 | 1 | 45* | 52* | 58*
Nc1ccc(N=Nc2ccccc2)c2ccccc12 | 65* | -2 | 80* | 49* | 86* | 34 | 39* | 75* | 13
Cc1ccc(C(C[N+](=O)[O-])n2nc(C)cc2C)cc1 (stereo unspecified) | 23 | 8 | 80* | 53* | 22 | 32 | 36* | . | 73*
OCCCNc1nc(-c2ccc(Br)cc2)nnc1-c1ccc(Cl)cc1 | 12 | 40 | 54* | 42* | 24 | 6 | 31* | . | 59*
O=S(=O)(Nc1ccc(F)cc1Cl)c1ccc(-c2cnc(C3CC3)o2)cc1 | 18 | -36 | 55* | 53* | 9 | 19 | 17 | . | 49*
COC(=O)c1cccc(NS(=O)(=O)c2cccs2)c1C | . | -24 | . | . | -4 | . | . | . | .
O=C(CC1Nc2ccccc2NC1=O)Nc1cc(Cl)cc(Cl)c1 (stereo unspecified) | 41* | . | 64* | 79* | 25 | 20 | -2 | -32 | 15
COc1ccc(S(=O)(=O)NCc2ccc(C)cc2)cc1 | 16 | -24 | 56* | 48* | 6 | 5 | 23 | . | 43*
Cc1cc(Cl)ccc1OCC(=O)NN1C(=O)C2C3C=CC(C3)C2C1=O (stereo unspecified) | -1 | 28 | 36 | 8 | -5 | 13 | . | . | .
CC(=O)N[C@@H](Cc1c[nH]c2ccccc12)C(=O)NC1CC1 | -8 | 14 | 5 | 20 | -8 | 13 | . | . | .
Fc1ccccc1-c1nc(NC2CCCC2)c2ccccc2n1 | 52* | -28 | 67* | 52* | 7 | 10 | 50* | 48* | 75*
N/C(=N\OC(=O)c1ccc(Cl)cc1Cl)c1ccccn1 | 72* | -2 | 76* | 41* | 8 | 8 | 25 | 75* | 70*
COc1ccc(C(=O)/C=C2/C(=O)Nc3ccccc32)cc1OC | 76* | -14 | 80* | 64* | 0 | 26 | 65* | 73* | 57*
COc1ccc(C(=O)CSc2nnc(NC(=O)C3CC(=O)N(c4ccccc4C)C3)s2)cc1 (stereo unspecified) | -27 | 4 | -12 | 9 | 9 | 10 | . | . | .
CC1CC(C)CN(S(=O)(=O)c2ccc(C(=O)OCC(=O)NCCN3C(=O)CSC3=O)cc2)C1 (stereo unspecified) | -2 | 12 | 11 | -3 | -4 | 11 | . | . | .
SMILES | TIM10 inh | PfHsp90 set2 | tim23-1 inh | tim10-1 inh | SKKanGAS inh | NLRP3 yeast inh | tim10-1 conf | tim10 confirm | tim23-1 conf
Cc1ccc(-n2nc(-c3ccco3)cc2C(=O)O)cc1 | 8 | 22 | -4 | 6 | -3 | 7 | . | . | .
COc1ccccc1NC(=O)C1CCCN(c2ncnc3c2nc2n3CCCCC2)C1 (stereo unspecified) | 9 | -47 | 15 | 19 | 5 | 10 | . | . | .
CCCCOc1ccc(Nc2cc(Cl)ccc2C(=O)O)cn1 | 41* | -47 | 35 | 52* | 22 | 9 | 26 | 34* | .
N/C(=N\OC(=O)c1ccc2ccccc2c1)c1ccncc1 | 38 | -73 | 51* | 65* | -17 | 1 | 55* | . | 55*
Fc1cnc(N/N=C/c2ccc(-c3ccc(Br)cc3)o2)nc1N1CCOCC1 | 33 | -5 | 51* | 43* | 14 | 11 | 24 | . | 33
Cn1nc(C(F)(F)F)c(C(=O)Nc2ccc(F)cc2F)c1Sc1cccc(C(F)(F)F)c1 | 23 | -1 | 21 | 39 | 27 | 16 | . | . | .
CN1C(=O)/C(=C\c2cc(N=Nc3ccccc3)ccc2O)SC1=S | 40 | 25 | 62* | 42* | 83* | 39 | 24 | . | 67*
COc1ccccc1N1CCN(C(=O)c2ccc3c(Cl)c4c(nc3c2)CCCC4)CC1 | 31 | -24 | 56* | 53* | 25 | 10 | 36* | . | 57*
COc1cccc(-c2nnc3sc(-c4ccccc4)nn23)c1 | 3 | . | 40 | 22 | 18 | 32 | . | . | .
COCCOC(=O)C(C#N)c1nc2ccccc2nc1N1CCCC1 (stereo unspecified) | 24 | -8 | 38 | 30 | 10 | 19 | . | . | .
COc1ccc(CSc2nc(C)cc(C)c2S(C)(=O)=O)cc1 | -2 | 14 | 9 | 3 | 1 | -16 | . | . | .
Oc1cccc(NC(=S)Nc2ccc(SC(F)F)cc2)c1 | 18 | -20 | 6 | 37 | 11 | -4 | . | . | .
COC(=O)CCC(=O)OC1(C)C(=O)C2=CN(Cc3ccc(OC)cc3)C(c3ccc(OC)cc3)=CC2=C(Br)C1=O (stereo unspecified) | -2 | -1 | 8 | -5 | 12 | 13 | . | . | .
